# Reference: ChEMBL document CHEMBL3988442, “University of Dundee, Small-Polar-MMV Screening Library” (2021)
# The whole screen tested about 69,000 compounds, of which about 1,000 (1.4%) showed an effect of 50% or more. Only a selection was taken, and strong results are over-represented in it overall.
# System: Leishmania donovani
# Assay: Leishmania intramacrophage assay
# Assay type: functional, organism-based
# Set-up: scale not given: in the data most compounds retested in dose-response had high values
compound,measurement,setting,value
CC(C)Cc1cc(NC(=O)c2cc(Cl)c[nH]2)n(C)n1,Percent Effect,30 µM,-56.19%
N#Cc1cccnc1N1CCCC(CO)(Cc2ccccc2F)C1 (centres undefined),Percent Effect,"30.3 µM, […]",2.884%
CC(=O)c1ccc(N2CCCC(CO)(Cc3ccccc3F)C2)nc1 (centres undefined),Percent Effect,"30.3 µM, […]",13.31%
COc1cc(N2CCCC(CO)(Cc3ccccc3F)C2)ncn1 (centres undefined),Percent Effect,"30.3 µM, […]",63.9%
Nc1cc(N2CCCC(CO)(Cc3ccccc3F)C2)nc(N)n1 (centres undefined),Percent Effect,"30.3 µM, […]",94.26%
N#Cc1cccc(N2CCCC(CO)(Cc3ccccc3F)C2)n1 (centres undefined),Percent Effect,"30.3 µM, […]",29.41%
OCC1(Cc2ccccc2F)CCCN(c2ccc3ccccc3n2)C1 (centres undefined),Percent Effect,"30.3 µM, […]",23.98%
CC(C)(C)c1cn2nc(N3CCC[C@@H]3CO)sc2n1,Percent Effect,"30 µM, 30.03 µM",20.83%
CN(C)C(=O)N1CCN(C(=O)c2ccc(Cl)c(Cl)c2)C(C)(C)C1,Percent Effect,"30.3 µM, […]",36.34%
CCc1nc(N2CCN(CCOC)CC2)c2cnn(C)c2n1,Percent Effect,"30.3 µM, […]",9.143%
CCNC(=O)CN(CC)C(=O)Cc1csc(C(C)C)n1,Percent Effect,"30.3 µM, […]",17.83%
Cc1ncccc1CNCC1COC2(CCCCC2)O1 (centres undefined),Percent Effect,"30.3 µM, […]",19.04%
Cc1nc(NCCCn2cccn2)c2c(n1)c(C)nn2C,Percent Effect,"30.3 µM, […]",-31.03%
O=C(CNC(=O)c1cnc2ccccc2c1O)NCCCn1ccnc1,Percent Effect,"30.3 µM, […]",15.36%
CN(C)C[C@@H]1CN(C(=O)c2cc(F)ccc2F)C[C@@H]1CO,Percent Effect,"30.3 µM, […]",22.29%
CN(CCO)C[C@@H]1CN(Cc2ccccc2C#N)C[C@@H]1CO,Percent Effect,"30.3 µM, […]",12.29%
CN(C)C[C@@H]1CN(C(=O)Cc2ccccc2)C[C@@H]1CO,Percent Effect,"30.3 µM, […]",22.9%
CN(CCO)C[C@@H]1CN(Cc2ccccc2-c2ccccc2)C[C@@H]1CO,Percent Effect,"30.3 µM, […]",83.9%
Cc1cc(F)ccc1N1CCC(N2C[C@@H](CN(C)C)[C@@H](CO)C2)CC1,Percent Effect,"30.3 µM, […]",95.44%
Cc1cc(F)ccc1N1CCC(N2C[C@@H](C)[C@@](C)(O)C2)CC1,Percent Effect,"30.3 µM, […]",44.3%
CN(CCO)C[C@@H]1CN(C(=O)Cc2ccc3ccccc3c2)C[C@@H]1CO,Percent Effect,"30.3 µM, […]",-1.562%
Cc1ccccc1CN1C[C@@H](CN(C)CCO)[C@@H](CO)C1,Percent Effect,"30.3 µM, […]",5.953%
CN(CCO)C[C@@H]1CN(C2CCN(c3ccccc3Cl)CC2)C[C@@H]1CO,Percent Effect,"30.3 µM, […]",89.6%
CN(C)C[C@@H]1CN(C2CCN(c3ccccc3Cl)CC2)C[C@@H]1CO,Percent Effect,"30.3 µM, […]",52.98%
CN(CCO)C[C@@H]1CN(C(=O)c2c(F)cccc2Cl)C[C@@H]1CO,Percent Effect,"30 µM, 30.03 µM",27.13%
CN1CCN(C[C@@H]2CN(C3Cc4ccccc4C3)C[C@@H]2CO)CC1,Percent Effect,"30.3 µM, […]",4.168%
O=C(NCCSCc1ccco1)c1ccc(N2CCOCC2)cc1,Percent Effect,"30.3 µM, […]",-4.352%
CCc1nnc2n1CCN(C(=O)c1nc(-c3ccco3)sc1C)C2,Percent Effect,30 µM,1.353%
O=C(O)C(F)(F)F.O=C(c1ccoc1)N1C[C@@H]2OCCN(c3ncccn3)[C@@H]2C1,Percent Effect,"30.3 µM, […]",10.14%
CCc1nccn1-c1nccnc1C1CCCN(C(=O)COC)C1 (centres undefined),Percent Effect,"30.3 µM, […]",11.67%
Cc1cc(=O)[nH]c(NCCNC(=O)C(c2ccc(F)cc2)N(C)C)n1 (centres undefined),Percent Effect,"30 µM, 30.03 µM",-13%
OCC1(NCc2cnc(-c3cccs3)s2)CCOCC1,Percent Effect,"30.3 µM, […]",16.11%
O=C(C1CC=CC1)N1CCC2(CCC(=O)N2Cc2cccc(F)c2)CC1,Percent Effect,"30.3 µM, […]",15.71%
CCOc1ccc(Cl)c(C(=O)NC(Cc2ccccc2)C(N)=O)n1 (centres undefined),Percent Effect,"30.3 µM, […]",6.553%
CN(C)S(=O)(=O)CCCOc1cccc(-n2ccnc2)c1,Percent Effect,"30.3 µM, […]",-0.5544%
Cc1ccc(N2CCC(N3C[C@@H](CN(C)C)[C@@H](CO)C3)CC2)cc1,Percent Effect,"30.3 µM, […]",38.77%
CNC(=O)CN(C)C1CCN(c2ccc(Cl)cc2)CC1,Percent Effect,"30.3 µM, […]",24.19%
CN(C)C[C@@H]1CN(C2CCN(c3ccc(Cl)cc3)CC2)C[C@@H]1CO,Percent Effect,"30.3 µM, […]",93.76%
OC(COCc1cccs1)Cn1cc(Cl)cn1 (centres undefined),Percent Effect,"30.3 µM, […]",11.71%
CC(C)N1CCN(C(=O)c2csc3nc(-c4ccc(Cl)cc4)cn23)CC1,Percent Effect,"30.3 µM, […]",11.51%
CCC1CN(C(=O)c2csc3nc(-c4ccc(Cl)cc4)cn23)CCN1 (centres undefined),Percent Effect,"30.3 µM, […]",94.25%
O=C(c1csc2nc(-c3ccc(Cl)cc3)cn12)N1CCCC(CO)C1 (centres undefined),Percent Effect,"30.3 µM, […]",-3.231%
CN(CC1CCOCC1)C(=O)NCCCN1CCCCC1,Percent Effect,"30.3 µM, […]",19.46%
O=C(c1ccncc1)N1CCC(c2nc(O)cc(-c3cccnc3)n2)C1 (centres undefined),Percent Effect,"30 µM, 30.03 µM",-2.25%
CN(C)CC1(O)CCN(C(=O)Cc2ccc(Cl)c(Cl)c2)C1 (centres undefined),Percent Effect,"30.3 µM, […]",1.329%
Cc1cc2occ(CC(=O)N3CCC(O)(CN(C)C)C3)c2cc1Cl (centres undefined),Percent Effect,"30.3 µM, […]",50.58%
Cc1cc2occ(CC(=O)N3CCC4(CCCN(C)C4=O)C3)c2cc1Cl (centres undefined),Percent Effect,"30.3 µM, […]",10.63%
O=C(O)[C@@H]1CCN(C(=O)Cc2ccccn2)[C@@H]1c1ccc(F)cc1,Percent Effect,"30.3 µM, […]",8.228%
CCO[C@H]1C[C@@H](O)C12CCN(C(=O)CC(F)(F)F)CC2,Percent Effect,"30.3 µM, […]",-0.6132%
CN(C)CCNC(=O)c1sc2ccccc2c1C1CCC(CN)CC1.Cl (centres undefined),Percent Effect,"30.3 µM, […]",63.37%
Cl.NCC1CCC(c2c(C(=O)NCCO)sc3ccccc23)CC1 (centres undefined),Percent Effect,"30.3 µM, […]",15.08%
COCCNC(=O)c1sc2ccccc2c1C1CCC(CN)CC1.Cl (centres undefined),Percent Effect,"30.3 µM, […]",18.8%
COCc1cccc(NS(=O)(=O)c2cc(C(=O)O)cs2)c1,Percent Effect,"30 µM, 30.03 µM",36.6%
CCNc1ncc2c(n1)CN(c1ccc(OC(F)(F)F)cc1)C2=O,Percent Effect,"30.3 µM, […]",23.96%
CN1CCC(O)(CNCc2ccc(F)c(C(F)(F)F)c2)CC1,Percent Effect,"30.3 µM, […]",85.74%
OC1(CNCc2ccc(F)c(C(F)(F)F)c2)CCSCC1,Percent Effect,"30.3 µM, […]",40.38%
OC1(CNCc2ccc(F)c(C(F)(F)F)c2)CCOC1 (centres undefined),Percent Effect,"30.3 µM, […]",25.18%
CC(C)N1CCN(c2ccc3ccc(C(=O)NC4CCCC4)cn23)CC1.O=C(O)C(F)(F)F,Percent Effect,"30.3 µM, […]",37.85%
N#Cc1cc(F)c(NCCCOCC2CCOC2)c(F)c1 (centres undefined),Percent Effect,"30.3 µM, […]",29.08%
CCc1c(C)nc(C)nc1N1C[C@@H](CN(CC)CCO)[C@@H](CO)C1,Percent Effect,"30.3 µM, […]",-0.6836%
CCc1c(C)nc(C)nc1N1C[C@@H](CN(C)C)[C@@H](CO)C1,Percent Effect,"30.3 µM, […]",54.47%
CCc1c(C)nc(C)nc1N1C[C@@H](CN(C)CCN(C)C)[C@@H](CO)C1,Percent Effect,"30.3 µM, […]",30.66%
Cn1ccnc1CN1C[C@@H](CN2CCCC2)[C@@H](CO)C1,Percent Effect,"30.3 µM, […]",30.27%
CCN1CC[C@]2(CN(Cc3nccs3)C[C@H]2c2ccccc2)C1=O.O=C(O)C(F)(F)F,Percent Effect,"30.3 µM, […]",23.61%
COc1ccc(-c2n[nH]c(C)c2CC(=O)NCCN2CCOCC2)cc1,Percent Effect,"30.3 µM, […]",-10.63%
Cc1noc(C)c1CS(=O)(=O)C(C)C(=O)N(C)c1ccccc1 (centres undefined),Percent Effect,"30.3 µM, […]",39.61%
Cc1noc(CS(=O)(=O)C(C)C(=O)N(C)c2ccccc2)n1 (centres undefined),Percent Effect,"30.3 µM, […]",12.83%
Cc1cc(CS(=O)(=O)C(C)C(=O)N(C)c2ccccc2)on1 (centres undefined),Percent Effect,"30.3 µM, […]",59.375%
Cc1cc(C)n(CC2CN(Cc3cc(C)on3)CCO2)n1 (centres undefined),Percent Effect,30 µM,28.82%
O=C(CN1CCOCS1(=O)=O)NCc1ccccc1,Percent Effect,"30.3 µM, […]",-15.82%
COC1COC2(CCN(Cc3ccc4c(c3)OCO4)CC2)C1.O=C(O)C(F)(F)F (centres undefined),Percent Effect,"30.3 µM, […]",2.758%
CC(C)n1c(C2CCCN(CCS(C)(=O)=O)C2)nc2ccccc21 (centres undefined),Percent Effect,"30 µM, 30.03 µM",13.25%
CC(C)OCCCN1CCCC(c2nc3ccccc3n2C(C)C)C1 (centres undefined),Percent Effect,"30 µM, 30.03 µM",51.41%
CC(C)n1c(C2CCCN(CC(N)=O)C2)nc2ccccc21 (centres undefined),Percent Effect,"30.3 µM, […]",0.009374%
CC(C)c1noc(OCc2cccc(C#N)c2)n1,Percent Effect,"30.3 µM, […]",36.94%
CN1CCN(Cc2noc(-c3cc(-c4ccccc4F)n[nH]3)n2)CC1,Percent Effect,"30.3 µM, […]",-14.35%
c1cc2c(cc1-n1nc(C3CC3)nc1-c1csnn1)OCCO2,Percent Effect,"30.3 µM, […]",-0.4467%
CC(CNC(=O)c1c[nH]nn1)Oc1ccc(Cl)cc1 (centres undefined),Percent Effect,"30.3 µM, […]",-48.71%
c1cc(C2CCN(c3ncnc4c3CCNCC4)CC2)ccn1,Percent Effect,"30.3 µM, […]",3.191%
c1ccc2c(c1)CN(c1ncnc3c1CCNC3)CCO2,Percent Effect,"30.3 µM, […]",24.34%
c1ccn2c(C3CCCN(c4ncnc5c4CCNC5)C3)nnc2c1 (centres undefined),Percent Effect,"30.3 µM, […]",-1.091%
c1ccc(C2CCCN(c3ncnc4c3CCNC4)CC2)cc1 (centres undefined),Percent Effect,"30.3 µM, […]",74.19%
Clc1cccc(C2CCN(c3ncnc4c3CCNC4)C2)c1 (centres undefined),Percent Effect,"30.3 µM, […]",76.01%
c1ccc(C2CCN(c3ncnc4c3CCNC4)CC2)cc1,Percent Effect,"30.3 µM, […]",29.27%
N#Cc1cc(C(F)(F)F)ccc1NCC1CCS(=O)(=O)CC1,Percent Effect,"30.3 µM, […]",3.711%
O=C(c1cc[nH]n1)N1CCC(c2cc(Nc3ccccn3)n[nH]2)CC1,Percent Effect,"30.3 µM, […]",6.823%
Cc1ccc(NC2CCN(C(=O)c3cccc4[nH]ncc34)CC2)nn1,Percent Effect,"30.3 µM, […]",16.62%
Cc1cc(CCC(=O)N2CC[C@H](O)C2)ccc1Br,Percent Effect,"30.3 µM, […]",-18.41%
Cc1ccccc1C(C)CC(=O)N1CC[C@H](O)C1 (some centres undefined),Percent Effect,"30.3 µM, […]",50.74%
COc1ccccc1C(C)CC(=O)N1CC[C@H](O)C1 (some centres undefined),Percent Effect,"30.3 µM, […]",5.433%
COCCNc1ccccc1CNC(=O)NCc1cnc(C)s1,Percent Effect,"30.3 µM, […]",19.41%
c1cnn(CC2CCCN2Cc2nc(-c3ccoc3)no2)c1 (centres undefined),Percent Effect,"30 µM, 30.03 µM",-37.38%
Cn1nc(C(=O)NCc2ccccc2C(F)(F)F)c2c1CCS(=O)(=O)C2,Percent Effect,"30.3 µM, […]",36.38%
CCN1CC2(CCCCN2C(=O)c2ccsc2)CC1=O (centres undefined),Percent Effect,"30.3 µM, […]",22.42%
C=C1C(C)(C)[C@H]2CC[C@]1(C(=O)N1CCC(Cn3cc(CO)nn3)CC1)C2,Percent Effect,"30.3 µM, […]",-11.33%
Cc1nc(CN2CCC3(CCCN(Cc4ccoc4)C3)C2=O)cs1.O=C(O)C(F)(F)F.O=C(O)C(F)(F)F (centres undefined),Percent Effect,"30.3 µM, […]",15.73%
Cc1nc(CN2CCC3(C2)CN(C(=O)c2ccc[nH]2)C3)cs1,Percent Effect,"30.3 µM, […]",35.81%
Cc1nc(CN2C(=O)CCC23CCN(Cc2ccco2)CC3)cs1,Percent Effect,"30.3 µM, […]",23.38%
Cc1nc(CN2CCC3(C2)CN(Cc2ccco2)C3)cs1,Percent Effect,"30.3 µM, […]",58.57%
Cc1nc(CN2CCN(C(=O)CCc3ccco3)CC2)cs1,Percent Effect,30 µM,15.52%
Cc1nc(CN2CCC23CCN(Cc2ccoc2)CC3)cs1,Percent Effect,"30.3 µM, […]",63.43%
Cc1nc(CN2CCC23CCN(C(=O)c2ccco2)CC3)cs1,Percent Effect,"30.3 µM, […]",26.24%
Cc1nc(CN2C(=O)CCC23CCN(Cc2ccoc2)CC3)cs1.O=C(O)C(F)(F)F.O=C(O)C(F)(F)F,Percent Effect,"30.3 µM, […]",9.105%
Cc1nc(CN2CCC23CCN(Cc2ccco2)CC3)cs1,Percent Effect,"30.3 µM, […]",53.61%
